What all share (test): DAPPL (digital affinity profiling via proximity ligation, sequencing); 10 mM Tris-HCl pH 7.5, 50 mM NaCl, 1 mM DTT, 4% glycerol, room temperature, 30 min; GST-TFs on glutathione beads, 16-mer random dsDNA library, 0.1% formaldehyde crosslink after washing; high values mean tight binding
One experiment has as its target T1, FEV (Homo sapiens, UniProt Q99581 1-238).
T1 sequence: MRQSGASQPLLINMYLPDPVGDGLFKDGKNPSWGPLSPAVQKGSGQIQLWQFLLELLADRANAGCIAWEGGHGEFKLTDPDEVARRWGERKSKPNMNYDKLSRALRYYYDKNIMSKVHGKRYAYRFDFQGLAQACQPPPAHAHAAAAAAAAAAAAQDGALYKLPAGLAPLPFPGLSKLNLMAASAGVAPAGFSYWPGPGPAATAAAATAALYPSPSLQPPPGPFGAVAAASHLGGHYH
The settings on record: protein: recombinant; tags: N-terminal GST; dsDNA, one strand shown. In a few lines:
(§1)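 Sequencing on an Illumina NextSeq500 followed washing, crosslinking with 0.1% formaldehyde, proximity ligation (BsaI/T4 ligase, 1 h, 37 °C) and PCR amplification of pools that had been incubated for 30 min at room temperature with 200 nmole of a random double-stranded 16-mer DNA library in Tris/NaCl/DTT/glycerol buffer. Each pool held DNA-barcoded human transcription factors, expressed in yeast as GST fusions and captured on glutathione beads, plus a tag-only sample. Binding signal is a hexamer's read frequency for a factor divided by its frequency in the tag-only sample.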

Another experiment has as its target ETV5 (Homo sapiens, UniProt P41161 1-510). The settings on record: protein: recombinant; tags: N-terminal GST; dsDNA, one strand shown. In a few lines: as §1
For another experiment, the target named is HSF1 (Homo sapiens, UniProt Q00613 1-529). Conditions: protein: recombinant; tags: N-terminal GST; chain copies: 3; dsDNA, one strand shown. A digest of the protocol: as §1
The next experiment addresses T2, SPIC (Homo sapiens, UniProt Q8N5J4 1-248).
T2 sequence: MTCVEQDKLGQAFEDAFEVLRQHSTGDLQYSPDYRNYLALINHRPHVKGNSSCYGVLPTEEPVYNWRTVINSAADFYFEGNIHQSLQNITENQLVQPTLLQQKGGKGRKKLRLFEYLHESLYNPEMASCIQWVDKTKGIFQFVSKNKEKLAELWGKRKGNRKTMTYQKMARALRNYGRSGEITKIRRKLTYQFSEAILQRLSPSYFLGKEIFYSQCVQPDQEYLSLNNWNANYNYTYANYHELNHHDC
The settings on record: protein: recombinant; tags: N-terminal GST; dsDNA, one strand shown. In a few lines: as §1

The target of a further experiment is ELF4 (Homo sapiens, UniProt Q99607 1-663). The settings on record: protein: recombinant; tags: N-terminal GST; dsDNA, one strand shown. A digest of the protocol: as §1
In another experiment the target is T3, ELK4 (Homo sapiens, UniProt P28324-2 1-405).
T3 sequence: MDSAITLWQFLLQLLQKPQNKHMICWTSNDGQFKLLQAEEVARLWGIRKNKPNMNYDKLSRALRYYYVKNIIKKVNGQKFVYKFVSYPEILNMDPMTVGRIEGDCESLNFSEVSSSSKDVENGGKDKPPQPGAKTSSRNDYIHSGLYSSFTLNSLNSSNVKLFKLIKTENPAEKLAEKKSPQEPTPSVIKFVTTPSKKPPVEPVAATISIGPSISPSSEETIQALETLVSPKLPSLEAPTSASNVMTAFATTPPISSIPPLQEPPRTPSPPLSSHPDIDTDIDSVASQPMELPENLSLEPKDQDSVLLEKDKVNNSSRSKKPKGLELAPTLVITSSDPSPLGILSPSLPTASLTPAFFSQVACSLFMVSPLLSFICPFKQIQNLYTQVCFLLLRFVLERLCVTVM
Conditions: protein: recombinant; tags: N-terminal GST; dsDNA, one strand shown. A digest of the protocol: as §1

Another experiment addresses T4, ETV2 (Homo sapiens, UniProt O00321 1-342).
T4 sequence: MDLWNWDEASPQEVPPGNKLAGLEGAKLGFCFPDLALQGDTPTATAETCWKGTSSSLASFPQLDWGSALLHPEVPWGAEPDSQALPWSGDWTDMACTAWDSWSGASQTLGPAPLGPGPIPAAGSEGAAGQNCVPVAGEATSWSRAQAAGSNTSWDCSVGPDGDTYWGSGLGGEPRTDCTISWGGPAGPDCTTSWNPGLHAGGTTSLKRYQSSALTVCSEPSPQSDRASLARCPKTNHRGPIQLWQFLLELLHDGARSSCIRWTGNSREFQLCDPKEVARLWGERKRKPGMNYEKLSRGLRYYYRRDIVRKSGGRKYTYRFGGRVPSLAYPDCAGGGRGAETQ
The settings on record: protein: recombinant; tags: N-terminal GST; dsDNA, one strand shown. In a few lines: as §1

Another experiment has as its target T5, ELF3 (Homo sapiens, UniProt P78545 1-371).
T5 sequence: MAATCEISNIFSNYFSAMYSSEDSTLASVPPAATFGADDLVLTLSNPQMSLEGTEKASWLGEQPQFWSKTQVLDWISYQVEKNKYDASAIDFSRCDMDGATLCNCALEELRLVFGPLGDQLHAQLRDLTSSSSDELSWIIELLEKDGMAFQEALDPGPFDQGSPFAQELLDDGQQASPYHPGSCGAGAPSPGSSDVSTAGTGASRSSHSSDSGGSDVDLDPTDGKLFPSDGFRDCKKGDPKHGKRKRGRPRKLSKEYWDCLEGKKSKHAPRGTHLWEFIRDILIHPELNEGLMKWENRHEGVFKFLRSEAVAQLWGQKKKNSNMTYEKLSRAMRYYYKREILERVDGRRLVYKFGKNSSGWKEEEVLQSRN
Conditions: protein: recombinant; tags: N-terminal GST; dsDNA, one strand shown. A digest of the protocol:
as §1

Another experiment concerns the target CRX (Homo sapiens, UniProt O43186 1-299). Conditions: protein: recombinant; tags: N-terminal GST; dsDNA, one strand shown. A digest of the protocol: as §1
In a further experiment the target is ETV1 (Homo sapiens, UniProt P50549 1-477). The settings on record: protein: recombinant; tags: N-terminal GST; dsDNA, one strand shown. A digest of the protocol:
as §1

The next experiment has as its target T6, ERF (Homo sapiens, UniProt P50548 1-548).
T6 sequence: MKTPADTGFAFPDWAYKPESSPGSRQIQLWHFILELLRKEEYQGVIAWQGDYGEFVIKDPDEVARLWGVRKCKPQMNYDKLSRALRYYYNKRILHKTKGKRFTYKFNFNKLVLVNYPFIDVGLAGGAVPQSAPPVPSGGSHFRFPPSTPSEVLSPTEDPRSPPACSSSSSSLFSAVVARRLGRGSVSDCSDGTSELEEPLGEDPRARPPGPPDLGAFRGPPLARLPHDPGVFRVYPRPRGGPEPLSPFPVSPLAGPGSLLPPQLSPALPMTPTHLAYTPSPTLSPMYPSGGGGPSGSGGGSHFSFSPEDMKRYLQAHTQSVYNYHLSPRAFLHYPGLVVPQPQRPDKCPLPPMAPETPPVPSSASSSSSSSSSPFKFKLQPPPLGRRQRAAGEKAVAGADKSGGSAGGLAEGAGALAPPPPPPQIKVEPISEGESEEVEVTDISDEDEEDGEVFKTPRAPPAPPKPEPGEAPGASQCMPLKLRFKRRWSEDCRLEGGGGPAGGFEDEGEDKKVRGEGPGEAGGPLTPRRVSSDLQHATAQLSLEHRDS
Conditions: protein: recombinant; tags: N-terminal GST; dsDNA, one strand shown. A digest of the protocol: as §1

A further experiment has as its target T7, ETV3L (Homo sapiens, UniProt Q6ZN32 1-361).
T7 sequence: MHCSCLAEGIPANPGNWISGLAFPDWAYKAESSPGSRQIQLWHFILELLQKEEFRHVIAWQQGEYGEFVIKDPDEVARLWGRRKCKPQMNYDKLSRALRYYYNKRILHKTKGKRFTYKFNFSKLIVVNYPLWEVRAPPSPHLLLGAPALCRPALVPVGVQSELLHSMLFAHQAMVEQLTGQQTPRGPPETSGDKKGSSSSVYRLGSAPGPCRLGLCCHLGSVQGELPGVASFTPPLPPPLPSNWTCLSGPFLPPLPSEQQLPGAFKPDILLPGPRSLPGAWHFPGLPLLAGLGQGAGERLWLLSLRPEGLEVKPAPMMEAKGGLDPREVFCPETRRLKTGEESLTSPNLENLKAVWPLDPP
The settings on record: protein: recombinant; tags: N-terminal GST; dsDNA, one strand shown. In a few lines: as §1

A further experiment has as its target T8, ETS2 (Homo sapiens, UniProt P15036 1-469).
T8 sequence: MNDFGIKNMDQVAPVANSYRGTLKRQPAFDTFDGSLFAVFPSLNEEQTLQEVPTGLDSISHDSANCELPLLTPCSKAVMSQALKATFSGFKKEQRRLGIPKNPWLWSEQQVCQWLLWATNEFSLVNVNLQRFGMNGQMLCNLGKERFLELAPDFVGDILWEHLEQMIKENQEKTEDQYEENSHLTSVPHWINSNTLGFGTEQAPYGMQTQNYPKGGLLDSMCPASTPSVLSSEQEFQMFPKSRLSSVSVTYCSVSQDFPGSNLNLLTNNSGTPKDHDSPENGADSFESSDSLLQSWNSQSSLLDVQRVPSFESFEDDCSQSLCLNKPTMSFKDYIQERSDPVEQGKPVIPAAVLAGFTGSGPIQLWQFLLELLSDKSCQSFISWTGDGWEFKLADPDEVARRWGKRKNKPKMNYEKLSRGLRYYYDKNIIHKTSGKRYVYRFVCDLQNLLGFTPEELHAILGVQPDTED
The settings on record: protein: recombinant; tags: N-terminal GST; dsDNA, one strand shown. In a few lines: as §1

Another experiment has as its target T9, SPDEF (Homo sapiens, UniProt O95238 1-335).
T9 sequence: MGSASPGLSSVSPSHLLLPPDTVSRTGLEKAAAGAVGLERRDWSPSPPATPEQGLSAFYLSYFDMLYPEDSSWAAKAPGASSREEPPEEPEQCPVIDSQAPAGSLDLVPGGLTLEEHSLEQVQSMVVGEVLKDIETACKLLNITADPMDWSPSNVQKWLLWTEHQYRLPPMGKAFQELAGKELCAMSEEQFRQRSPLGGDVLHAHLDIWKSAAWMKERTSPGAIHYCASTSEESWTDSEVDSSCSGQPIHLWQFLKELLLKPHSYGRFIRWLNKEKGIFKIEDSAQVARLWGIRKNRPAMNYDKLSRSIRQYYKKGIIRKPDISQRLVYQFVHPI
Conditions: protein: recombinant; tags: N-terminal GST; dsDNA, one strand shown. A digest of the protocol:
as §1

Another experiment addresses T10, ETV7 (Homo sapiens, UniProt Q9Y603 1-341).
T10 sequence: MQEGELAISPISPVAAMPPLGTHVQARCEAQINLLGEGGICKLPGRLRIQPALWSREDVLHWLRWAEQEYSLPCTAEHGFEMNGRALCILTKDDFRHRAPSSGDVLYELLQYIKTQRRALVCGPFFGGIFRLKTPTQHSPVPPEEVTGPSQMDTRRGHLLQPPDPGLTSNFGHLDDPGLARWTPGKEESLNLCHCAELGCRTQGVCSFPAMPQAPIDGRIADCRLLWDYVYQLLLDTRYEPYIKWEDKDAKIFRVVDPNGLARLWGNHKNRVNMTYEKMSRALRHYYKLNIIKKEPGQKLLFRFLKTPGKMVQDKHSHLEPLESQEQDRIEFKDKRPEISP
Conditions: protein: recombinant; tags: N-terminal GST; dsDNA, one strand shown. In a few lines: as §1

Another experiment concerns the target T11, ELF5 (Homo sapiens, UniProt Q9UKW6-2 1-255).
T11 sequence: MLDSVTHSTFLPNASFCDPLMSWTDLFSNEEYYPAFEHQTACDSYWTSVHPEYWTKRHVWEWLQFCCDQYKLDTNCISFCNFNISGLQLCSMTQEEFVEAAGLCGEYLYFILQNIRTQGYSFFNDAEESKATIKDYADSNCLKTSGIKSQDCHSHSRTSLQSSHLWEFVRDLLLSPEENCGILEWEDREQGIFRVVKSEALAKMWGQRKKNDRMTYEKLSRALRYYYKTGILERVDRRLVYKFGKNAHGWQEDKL
The settings on record: protein: recombinant; tags: N-terminal GST; dsDNA, one strand shown. In a few lines:
as §1

A further experiment has as its target T12, ETV3 (Homo sapiens, UniProt P41162-2 1-143).
T12 sequence: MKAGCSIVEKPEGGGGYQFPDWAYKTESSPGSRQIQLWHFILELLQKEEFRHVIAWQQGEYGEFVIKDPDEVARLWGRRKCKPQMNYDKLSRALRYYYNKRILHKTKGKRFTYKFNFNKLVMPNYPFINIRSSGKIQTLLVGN
The settings on record: protein: recombinant; tags: N-terminal GST; dsDNA, one strand shown. In a few lines:
as §1

The next experiment addresses ETV6 (Homo sapiens, UniProt P41212 1-452). Conditions: protein: recombinant; tags: N-terminal GST; dsDNA, one strand shown. A digest of the protocol: as §1

Sequence of ETV6 (P41212 whole entry): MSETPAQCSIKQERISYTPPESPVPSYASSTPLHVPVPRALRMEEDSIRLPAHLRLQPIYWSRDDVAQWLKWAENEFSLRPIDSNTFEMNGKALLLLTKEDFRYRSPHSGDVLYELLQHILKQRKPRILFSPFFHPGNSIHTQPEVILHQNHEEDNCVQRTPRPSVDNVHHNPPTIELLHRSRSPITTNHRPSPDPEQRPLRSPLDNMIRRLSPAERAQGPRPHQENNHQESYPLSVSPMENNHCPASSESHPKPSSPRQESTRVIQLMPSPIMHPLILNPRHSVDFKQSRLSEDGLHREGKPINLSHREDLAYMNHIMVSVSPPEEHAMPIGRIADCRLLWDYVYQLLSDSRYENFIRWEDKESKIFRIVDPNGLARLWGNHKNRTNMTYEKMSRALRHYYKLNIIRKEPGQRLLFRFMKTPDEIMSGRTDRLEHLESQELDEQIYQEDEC
Sequence of CRX (O43186 whole entry): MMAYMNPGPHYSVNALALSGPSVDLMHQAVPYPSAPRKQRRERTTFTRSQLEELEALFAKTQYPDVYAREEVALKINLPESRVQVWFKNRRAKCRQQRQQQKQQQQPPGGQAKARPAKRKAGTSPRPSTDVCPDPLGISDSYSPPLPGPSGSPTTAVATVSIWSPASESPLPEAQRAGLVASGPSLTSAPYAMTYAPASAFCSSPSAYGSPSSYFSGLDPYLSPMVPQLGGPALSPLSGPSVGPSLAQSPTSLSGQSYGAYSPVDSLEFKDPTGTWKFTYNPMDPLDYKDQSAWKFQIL
Sequence of HSF1 (Q00613 whole entry): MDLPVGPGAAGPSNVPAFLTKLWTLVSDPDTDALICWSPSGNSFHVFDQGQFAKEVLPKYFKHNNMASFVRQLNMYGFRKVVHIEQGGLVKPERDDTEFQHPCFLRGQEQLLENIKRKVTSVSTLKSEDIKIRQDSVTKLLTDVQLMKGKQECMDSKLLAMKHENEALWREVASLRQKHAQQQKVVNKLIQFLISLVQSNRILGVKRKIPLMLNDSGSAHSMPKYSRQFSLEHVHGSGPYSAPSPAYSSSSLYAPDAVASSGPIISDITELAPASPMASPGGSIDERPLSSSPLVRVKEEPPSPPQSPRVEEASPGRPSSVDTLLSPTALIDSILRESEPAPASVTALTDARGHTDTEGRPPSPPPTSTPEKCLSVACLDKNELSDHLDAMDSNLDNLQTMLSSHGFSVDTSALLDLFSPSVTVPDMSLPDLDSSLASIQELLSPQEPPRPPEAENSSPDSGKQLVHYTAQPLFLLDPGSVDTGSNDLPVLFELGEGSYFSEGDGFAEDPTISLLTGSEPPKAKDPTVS
Sequence of ETV1 (P50549 whole entry): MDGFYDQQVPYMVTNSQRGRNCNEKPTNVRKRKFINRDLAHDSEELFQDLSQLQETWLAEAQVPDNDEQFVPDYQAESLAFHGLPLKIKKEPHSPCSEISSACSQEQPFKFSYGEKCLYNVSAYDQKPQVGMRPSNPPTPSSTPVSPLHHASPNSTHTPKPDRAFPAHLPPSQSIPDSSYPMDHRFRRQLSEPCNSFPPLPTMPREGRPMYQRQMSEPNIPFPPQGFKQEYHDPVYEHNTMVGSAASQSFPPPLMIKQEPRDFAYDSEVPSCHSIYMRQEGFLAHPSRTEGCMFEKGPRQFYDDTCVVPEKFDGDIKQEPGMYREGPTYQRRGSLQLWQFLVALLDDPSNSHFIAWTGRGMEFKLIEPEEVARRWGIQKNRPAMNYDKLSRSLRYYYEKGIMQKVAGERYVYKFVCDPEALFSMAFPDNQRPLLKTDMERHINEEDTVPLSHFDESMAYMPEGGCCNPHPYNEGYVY
Sequence of ETV5 (P41161 whole entry): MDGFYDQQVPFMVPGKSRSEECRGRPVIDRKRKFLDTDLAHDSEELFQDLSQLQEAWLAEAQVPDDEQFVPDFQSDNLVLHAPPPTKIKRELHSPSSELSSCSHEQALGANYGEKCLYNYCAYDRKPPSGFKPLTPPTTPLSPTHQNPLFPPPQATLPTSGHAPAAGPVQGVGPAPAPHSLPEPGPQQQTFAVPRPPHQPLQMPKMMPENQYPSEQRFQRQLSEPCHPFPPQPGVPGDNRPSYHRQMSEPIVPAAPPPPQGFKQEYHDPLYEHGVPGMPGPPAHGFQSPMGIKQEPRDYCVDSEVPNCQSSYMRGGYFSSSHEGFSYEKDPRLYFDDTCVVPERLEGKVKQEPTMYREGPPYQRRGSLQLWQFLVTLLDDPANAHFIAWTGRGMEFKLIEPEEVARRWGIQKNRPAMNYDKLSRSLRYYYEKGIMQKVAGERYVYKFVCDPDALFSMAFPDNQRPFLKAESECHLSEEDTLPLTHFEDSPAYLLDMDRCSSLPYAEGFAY
Sequence of ELF4 (Q99607 whole entry): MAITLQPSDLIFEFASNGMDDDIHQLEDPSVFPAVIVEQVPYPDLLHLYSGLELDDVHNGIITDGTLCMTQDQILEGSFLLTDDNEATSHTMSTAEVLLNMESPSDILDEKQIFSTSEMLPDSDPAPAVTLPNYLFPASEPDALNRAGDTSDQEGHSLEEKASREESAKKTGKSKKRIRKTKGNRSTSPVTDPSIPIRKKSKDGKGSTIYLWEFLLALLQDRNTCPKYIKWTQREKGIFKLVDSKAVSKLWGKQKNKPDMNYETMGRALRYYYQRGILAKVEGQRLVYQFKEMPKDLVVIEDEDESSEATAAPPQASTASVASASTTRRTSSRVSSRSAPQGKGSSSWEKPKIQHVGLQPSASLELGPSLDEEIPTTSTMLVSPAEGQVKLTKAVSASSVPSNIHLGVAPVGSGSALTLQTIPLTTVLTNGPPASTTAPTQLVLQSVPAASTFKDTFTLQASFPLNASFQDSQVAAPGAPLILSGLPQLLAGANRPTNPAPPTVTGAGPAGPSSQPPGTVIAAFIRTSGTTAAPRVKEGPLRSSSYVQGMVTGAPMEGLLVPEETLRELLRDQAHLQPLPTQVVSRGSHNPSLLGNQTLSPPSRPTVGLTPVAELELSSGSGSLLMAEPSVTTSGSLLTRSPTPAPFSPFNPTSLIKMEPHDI

As for TTCCAA, the binding signal was 1.26 fold enrichment (6-mer frequency, TF over GST control) with FEV; 1.18 fold enrichment (6-mer frequency, TF over GST control) with ETV5; 1.47 fold enrichment (6-mer frequency, TF over GST control) with HSF1; 1.31 fold enrichment (6-mer frequency, TF over GST control) with SPIC; 1.27 fold enrichment (6-mer frequency, TF over GST control) with ELF4; 1.31 fold enrichment (6-mer frequency, TF over GST control) with ELK4. Also, the binding signal is 1.29 fold enrichment (6-mer frequency, TF over GST control) with ETV2; 1.16 fold enrichment (6-mer frequency, TF over GST control) with ELF3; 1.39 fold enrichment (6-mer frequency, TF over GST control) in the experiment with CRX; 1.21 fold enrichment (6-mer frequency, TF over GST control) with ETV1; 1.27 fold enrichment (6-mer frequency, TF over GST control) with ERF; 1.3 fold enrichment (6-mer frequency, TF over GST control) in the experiment with ETV3L. Moreover, the binding signal in the experiment with ETS2 is 1.25 fold enrichment (6-mer frequency, TF over GST control); with SPDEF, 1.29 fold enrichment (6-mer frequency, TF over GST control); with ETV7 it was 1.27 fold enrichment (6-mer frequency, TF over GST control); in the experiment with ELF5 it was 1.21 fold enrichment (6-mer frequency, TF over GST control); with ETV3, 1.22 fold enrichment (6-mer frequency, TF over GST control); with ETV6, 1.29 fold enrichment (6-mer frequency, TF over GST control).

The record behind these values is publication PMC7862700, “An all-to-all approach to the identification of sequence-specific readers for epigenetic DNA modifications on cytosine”.
